An excerpt weighted towards active compounds, which were near 19% of everything screened.
TDP1 cell CPT: growth inhibition of DT40 Tdp1-/-;hTDP1 cells with camptothecin (screen for TDP1 inhibitors); Potency, µM (highest dose often 46.2 µM), actives largely listed as inhibitors; 12% of 420,000 active; chicken DT40 Tdp1-/-;hTDP1 cells + 20 nM CPT, ATP luminescence, 48 h; further: nearly all actives have a fitted effect of over 55% in size
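Chicken DT40 Tdp1-/- cells complemented with human TDP1, 400 cells/well, exposed to compounds plus 20 nM camptothecin for at least 48 h at 37 C; viability read as ATP content by CellTiter-Glo luminescence.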
TDP1 cell noCPT: qHTS for Inhibitors of human tyrosyl-DNA phosphodiesterase 1 (TDP1): qHTS in cells in absence of CPT; DT40 Tdp1-/- hTDP1 cells, no CPT, ATP luminescence, 48 h; Potency, µM (titrated, usually from 46.2 µM), usual class: inhibitors; 15% of 420,000 active; further: nearly all actives have a fitted effect of over 55% in size
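Chicken DT40 Tdp1-/- cells complemented with human TDP1, screened without camptothecin (DMSO vehicle only), 400 cells/well. Compounds pin-transferred, cells incubated at 37 °C for at least 48 hr. Growth read as ATP-dependent luminescence (CellTiter-Glo, 30 min at RT).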
HepG2 viability: counter-screen for TGF-b inhibitors: cytotoxicity in HepG2 cells. HepG2 CAGA-GFP viability, ATP luminescence, 18 h. Potency, µM (series often up to 46.1 µM), actives largely listed as cytotoxic. 0.76% of 410,000 active. AID 588856
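CellTiter-Glo luminescence gave cytotoxicity after 18 hours at 37 degrees C. The cells were HepG2 CAGA-GFP in 1% FBS DMEM, stimulated with 500 pg/mL TGF-beta after compound addition. %Activity was normalised to no-cell wells (complete cell-killing) and DMSO (no toxicity), and curves were fitted and classified.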
TGFb inhibitor: blocks TGF-b signaling. HepG2 CAGA-GFP TGF-b/SMAD3 reporter, GFP fluorescence, 18 h; TGF-beta stimulated, 500 pg/mL final. 1.2% of 410,000 active. Potency, µM (doses to about 46.1 µM), hits mostly inhibitors; further: nearly all actives have a fitted effect of over 65% in size
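Per well, imaged GFP fluorescence of HEPG2 CAGA-GFP cells gives the signal; cells get compound, then TGF-beta (500 pg/mL final), 18 h at 37 degrees C; %Activity versus -TGF-beta and +DMSO controls.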
S-ASM inh: human S-ASM enzyme inhibition | P17405 | placental ASM, HMU-PC fluorogenic substrate, 60 min | Potency, µM (series often up to 57.5 µM), hits mostly inhibitors | 0.006% of 340,000 active
Target sequence (P17405 47-631 limits assumed): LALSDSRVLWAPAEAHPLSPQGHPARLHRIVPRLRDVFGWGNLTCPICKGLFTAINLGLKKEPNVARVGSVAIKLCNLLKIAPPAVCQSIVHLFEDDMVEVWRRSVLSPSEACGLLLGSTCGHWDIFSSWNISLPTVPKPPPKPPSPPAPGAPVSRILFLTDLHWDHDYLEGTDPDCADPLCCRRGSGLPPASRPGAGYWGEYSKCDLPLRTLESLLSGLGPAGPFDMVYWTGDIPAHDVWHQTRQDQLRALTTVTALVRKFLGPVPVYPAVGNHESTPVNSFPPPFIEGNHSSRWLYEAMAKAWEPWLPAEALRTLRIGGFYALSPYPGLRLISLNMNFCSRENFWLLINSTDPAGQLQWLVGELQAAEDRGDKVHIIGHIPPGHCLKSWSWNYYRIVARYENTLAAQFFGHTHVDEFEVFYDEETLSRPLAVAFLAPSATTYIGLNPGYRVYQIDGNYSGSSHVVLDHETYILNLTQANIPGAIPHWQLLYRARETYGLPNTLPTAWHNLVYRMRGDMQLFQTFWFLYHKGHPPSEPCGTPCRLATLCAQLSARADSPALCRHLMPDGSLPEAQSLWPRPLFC
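Steps: dispense placental human ASM, pin compound, wait 10 min at room temperature, add HMU-PC0 substrate at 9 uM final, incubate 60 min at 37 °C, add stop solution raising pH to 10, read fluorescence.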
IL1B secr inh: inhibitors of inflammasome signaling (IL-1 beta secretion). 4.7% of 360,000 active. activity change, % at 57.5 µM. THP-1 LPS/ATP IL-1B secretion, AlphaLISA, 16 h; active compounds read low; in the data active means activity change below about -50%; inconclusive means mostly about -30% to -49%
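THP-1 cells pretreated 1 hr with compounds (up to 57.5 uM final), then stimulated with LPS (250 ng/mL final) plus ATP (1.25 mM final); secreted IL-1B measured by AlphaLISA after 16 hr, decreased signal indicating inhibition.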
Numbers stand for hits; – = inactive; ? = inconclusive; · = no result given. Unless noted, the call rests on the fitted dose curve; in most records, active means well fitted curve in the direction sought with a large enough effect; inconclusive means small, poorly fitted or top-dose-only effect, or another doubt; inactive means no such curve, though single readings can be large; an effect the other way counts as inactive or inconclusive.

SMILES | TDP1 cell CPT | TDP1 cell noCPT | HepG2 viability | TGFb inhibitor | S-ASM inh | IL1B secr inh
Cc1ccccc1N1CCN(C(=O)c2ccc(Oc3ccc(C(F)(F)F)cn3)cc2)CC1 | 8.91µM | 12.6µM | – | – | – | -73.1
O=C(Nc1ccc2oc(=O)ccc2c1)c1ccc(-c2cccc(Cl)c2)o1 | 8.2µM | ? | – | – | – | –
CCc1ccccc1OCc1nc2ccc(S(=O)(=O)N3CCOCC3)cc2[nH]1 | 23µM | ? | – | – | – | –
CCOc1ccc(-c2nonc2NC(=O)c2oc3ccc(F)cc3c2C)cc1 | 0.92µM | 0.82µM | – | ? | · | ·
CC1(C2CC2)NC(=O)N(CC(=O)N2CCN(S(=O)(=O)c3ccc(F)c(F)c3)CC2)C1=O (stereo not drawn) | – | ? | – | – | – | –
CC(C)(C)OC(=O)N1CCC(C(=O)Nc2ccc(C(=O)NCc3ccccc3)cc2)CC1 | 16.4µM | 14.6µM | – | – | – | –
CC(C)C(=O)N1CCN(c2c(Cl)cccc2[N+](=O)[O-])CC1 | – | ? | – | – | – | –
CCn1c(=NC(=O)c2cccc(N3C(=O)CCC3=O)c2)sc2c(C)ccc(OC)c21 | 18.4µM | – | – | – | – | –
Cc1ccccc1OCCOC(=O)c1cc(S(=O)(=O)N2CCOCC2)ccc1C | ? | ? | – | – | · | –
CCc1c(C)[nH]c2ccc(C)cc2c1=O | ? | ? | – | – | – | –
O=C1c2cc(F)ccc2-n2c1nc1ccccc1c2=O | 0.21µM | 0.37µM | 1.1µM | ? | – | –
O=C(c1ccco1)N1CCN(C(c2ccccc2Cl)c2nnnn2Cc2cccs2)CC1 (stereo not drawn) | ? | 25.9µM | – | ? | – | –
CC(C)Oc1ccc(CNC(=O)c2ccccc2NC(=O)c2nsc3ccccc23)cc1 | ? | ? | – | ? | · | ·
O=C(NCc1ccco1)c1ccc(Cl)cc1[N+](=O)[O-] | – | – | – | – | – | –
CN(CCn1ccnc1)Cc1cn(Cc2ccccc2)nc1-c1ccc2c(c1)OCO2 | ? | – | – | – | – | –
Cc1ccccc1OCCC(=O)OCC(=O)NC1CCS(=O)(=O)C1 (stereo not drawn) | – | – | – | – | – | –
COC(=O)N1CCC2(CC1)CN(C(c1ccccc1)c1ccccc1)C2 | – | ? | · | · | · | ·
COC(=O)CN1C(=O)CSc2ccc(S(=O)(=O)Nc3cccc(C)c3C)cc21 | ? | ? | – | ? | · | ·
COc1cc(C=C2CCC/C(=C\c3ccc(O)c(OC)c3)C2=O)ccc1O | 3.3µM | 7.5µM | · | · | · | ·
Cc1ccc(OCC(=O)N(Cc2ccco2)c2ccccn2)cc1 | ? | – | – | · | · | ·
O=C(NCCCN1CCOCC1)c1ccc(/C=C2\Oc3ccccc3N(Cc3ccccc3F)C2=O)cc1 | – | – | – | – | – | –
OCc1cc([C@@H](O)CNCCCCCCOCCCCc2ccccc2)ccc1O | 9.4µM | 11µM | – | ? | · | ·
NS(=O)(=O)c1ccc(CCNC(=O)c2ccc(Cl)c(S(=O)(=O)NCc3ccco3)c2)cc1 | – | – | – | – | – | –
O=C(NC1CCCCC1)N1CCC(c2nc(-c3ccc(S(=O)(=O)N4CCCC4)cc3)no2)CC1 | 10.3µM | 9.2µM | – | ? | – | –
N#CCc1ccc(OCCCN2CCC(C(O)(c3ccccc3)c3ccccc3)CC2)cc1 | 23.1µM | 20.6µM | · | · | · | ?
Cc1ccc(C(=O)Nc2nnc(SCc3cc(=O)c4c(C)ccc(C)c4[nH]3)s2)cc1 | 18µM | 10µM | – | ? | · | ·
Cn1nnc2c[n+](CC(=O)c3ccc4ccccc4c3)cc(Br)c21 | ? | 14.6µM | – | ? | – | -101.4
Cc1cccc(-c2nc3scc(CCNS(=O)(=O)c4ccc(F)c(C(F)(F)F)c4)n3n2)c1 | ? | ? | – | ? | · | ·
Cc1ccc(N(CC(C)C)S(=O)(=O)c2nnc(NC(=O)c3ccco3)s2)cc1 | ? | 18µM | – | – | · | ·
CC(C)(C)c1ccc(C(=O)N2CCCC2c2cccs2)cc1 (stereo not drawn) | – | ? | – | ? | – | -99
